High-throughput results as filed in PubChem BioAssay.
Rows were chosen to be rich in hits. Some 32% of all compounds tested hit in one or more screens of this group.
CYP2C19 activ = cytochrome P450 2C19 (human) activation. P33261. recombinant CYP2C19, luciferin-H EGE luminescence; stronger effect = higher value; 0 = fully inhibited enzyme, 1 = untreated enzyme. activation factor at 5 µM. 96,000 tested, under 10 active. AID 1025;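 active means activation factor of at least 2 at 5 µM in the primary screen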
CYP2C9 inhib = human CYP2C9 inhibition; CYP2C9 Supersomes, luciferin-H conversion, luminescence; inhibition, % at 5 µM; 96,000 tested, 20% active; AID 777;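 active means blocking of liver enzyme CYP2C9 beyond about 50% at 5 µM, limit read from the data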
Target sequence (P11712 whole entry, looked up): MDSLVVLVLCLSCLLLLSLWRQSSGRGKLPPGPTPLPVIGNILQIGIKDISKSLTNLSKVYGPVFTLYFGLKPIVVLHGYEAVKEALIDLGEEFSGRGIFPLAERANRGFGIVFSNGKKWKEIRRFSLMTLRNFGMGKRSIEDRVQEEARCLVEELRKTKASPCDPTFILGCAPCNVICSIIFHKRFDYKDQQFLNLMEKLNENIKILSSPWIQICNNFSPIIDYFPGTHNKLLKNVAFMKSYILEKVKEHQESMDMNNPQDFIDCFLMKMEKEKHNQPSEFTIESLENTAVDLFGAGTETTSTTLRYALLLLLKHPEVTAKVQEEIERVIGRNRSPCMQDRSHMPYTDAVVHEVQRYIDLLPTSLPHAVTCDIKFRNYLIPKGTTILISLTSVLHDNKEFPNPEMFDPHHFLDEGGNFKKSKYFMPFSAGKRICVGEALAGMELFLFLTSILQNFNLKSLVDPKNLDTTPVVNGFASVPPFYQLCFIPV
CYP2C19 inhib = blocks human cytochrome P450 2C19. P33261. CYP2C19 Supersomes, luciferin-H EGE luminescence, 30 min. inhibition, % at 5 µM. 96,000 tested, 21% active. AID 778;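 active means CYP2C19 inhibition above a set limit at 5 µM in the primary screen, cut at about 50% in these data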
PostGolgi yeast = growth inhibition of a yeast mutant, post-Golgi transport screen. 98,000 tested, 0.9% active. post-Golgi transport phenotypic cell assay. inhibition, % at 10 µM;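 further: yeast cells grown in 1536-well plates; yeast grown about 18 h at 30C before absorbance read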
PostGolgi ctrl = yeast control strain growth, post-Golgi counter-screen. efflux-deficient yeast background strain, growth absorbance A615, 16 h. inhibition, % at 10 µM. 98,000 tested, 5% active
CYP2C9 act = CYP2C9 (human) activation; P11712; recombinant CYP2C9, luciferin-H conversion, luminescence; stronger effect = higher value; factor 1 = untreated enzyme, 0 = blocked; activation factor at 5 µM; 96,000 tested, 1.4% active; AID 1024;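 active means activation factor of 2 or more for CYP2C9 at a 5 µM dose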
Hits are given with their value; n = inactive; x = not tested or not shown. Unless noted, no stated cut-off is given here; in the data, active means inhibition above about 30%; inactive means the rest.

SMILES | CYP2C19 activ | CYP2C9 inhib | CYP2C19 inhib | PostGolgi yeast | PostGolgi ctrl | CYP2C9 act
CC(C)(C)c1ccc(C(=O)N/C(=C\c2cccs2)C(=O)NCc2ccco2)cc1 | n | 56 | n | n | n | n
O=C(NC1CCCC1)c1ccc(S(=O)(=O)N2CCCC2)cc1 | n | n | n | n | n | n
Cc1ccc(S(=O)(=O)N2CCN(C(=O)C3Cc4ccccc4CN3C(=O)c3ccco3)CC2)cc1 (stereo not given) | n | n | n | n | n | n
CCOC(=O)Cn1c(=O)c2c(nc3n2CCCCN3c2ccc(C)cc2)n(C)c1=O | n | n | n | n | n | n
O=C(O)c1ccc(Cl)c(S(=O)(=O)NCc2ccco2)c1 | n | n | n | n | n | n
COCCN(Cc1cc2cc(C)cc(C)c2nc1Cl)C(=O)Nc1ccccc1 | n | 67.2 | n | n | 35.4 | n
O=C1c2ccccc2OC2(C=Cc3ccccc3O2)N1Cc1ccccc1 (stereo not given) | n | 94 | 97 | n | n | n
COc1ccc(C(=O)NC(C)c2nnc(SCC(=O)Nc3nc4ccccc4s3)n2C)cc1 (stereo not given) | n | 72.1 | 65.4 | n | n | n
O=C1c2ccc3c4c(ccc(c24)C(=O)N1NC(=O)C(F)(F)F)CC3 | n | n | n | n | n | n
O=C(C1CC1)N1CCN=C1SCc1cccc(F)c1 | n | n | 89.9 | n | n | n
CN(C)S(=O)(=O)c1cccc(NC(=O)c2cc3ccccc3o2)c1 | n | 61 | n | n | n | n
CC(=O)Nc1n[nH]c(S(=O)(=O)Cc2ccc(Cl)cc2Cl)n1 | n | n | n | x | x | n
N#CC1(Cc2ccc([N+](=O)[O-])cc2)c2ccccc2C=CN1C(=O)c1ccccc1 (stereo not given) | n | 68 | 68 | n | n | n
O=C(c1cnc(-c2ccccc2)s1)c1ccc(Cl)cc1Cl | n | n | 57 | n | n | n
Cc1cc(O)c(C(C)C)cc1NC(=O)c1ccc(Cl)cc1 | n | n | n | n | n | n
O=c1cc(CSc2nnnn2-c2ccccc2)[nH]c2[nH]n(-c3ccccc3)c(=O)c12 | n | 56 | n | n | n | n
CC1(C)CC(=O)C(Sc2nnc(-c3ccc(O)cc3)n2CC2CCCO2)C(=O)C1 (stereo not given) | n | n | n | n | n | n
COc1ccccc1NC(=O)CSc1nnnn1-c1ccc2c(c1)OCO2 | n | n | n | n | n | n
C#CCOC(=O)CCCNc1ccc([N+](=O)[O-])cc1[N+](=O)[O-] | n | 58 | 62 | n | n | n
O=C(Cn1nnc(-c2ccccc2)n1)N1CCN(S(=O)(=O)c2ccc(Cl)cc2)CC1 | n | n | n | n | n | n
Cc1c(N=C2NC(=O)C(CC(=O)Nc3ccccc3)S2)c(=O)n(-c2ccccc2)n1C (stereo not given) | n | n | n | n | n | n
CC(C)(C)NC(=O)C(c1ccco1)N(Cc1ccc(F)cc1)C(=O)c1snc(C(N)=O)c1N (stereo not given) | n | 56.0 | 65.6 | n | n | n
Cc1cc(C)n2cc(CSc3nnnn3-c3ccc(Cl)cc3)nc2n1 | n | n | n | n | n | 2.2
O=C(NCCN1Cc2ccccc2C1=O)c1cccs1 | n | n | 77 | n | n | n
CCOC(=O)N1CCN(Cc2nc3c(c(=O)n(C)c(=O)n3C)n2CCC(C)C)CC1 | n | n | n | n | n | n
SMILES | CYP2C19 activ | CYP2C9 inhib | CYP2C19 inhib | PostGolgi yeast | PostGolgi ctrl | CYP2C9 act
Cc1onc(-c2ccccc2)c1C(=O)Nc1cccc(OC(C)C)c1 | n | n | n | n | 32.7 | n
CCCOc1cc(C)c(S(=O)(=O)n2ccc(C)n2)cc1C | n | n | 69.9 | n | n | n
CCCc1cc(=O)[nH]c(SCC(=O)N(CC)C2CCS(=O)(=O)C2)n1 (stereo not given) | n | n | n | n | n | n
O=C(c1cc2c(s1)-c1ccccc1OC2)N1CCN(c2ccccc2)CC1 | n | 71 | 72 | n | 55 | n
CC1=CC(C)(C)N(C(=O)CSc2nnc(-c3ccc(C)cc3)o2)c2ccc(C)cc21 | n | 95 | 96 | n | n | n
O=C(Nc1cccc(F)c1)C1CCN(C(=O)c2ccc(Br)cc2)CC1 | n | 92.9 | 90.1 | n | n | n
COc1ccc2c(c1)[nH]c1c(=O)n(CCN3CCCC3)cnc12 | n | n | n | n | n | n
O=C(Nc1ccc(Br)cc1F)c1sccc1-n1cccc1 | n | n | n | n | n | n
CSc1nc(SCC(=O)NC(c2ccccc2)c2ccccc2)c2c3c(sc2n1)CN(C)CC3 | n | 57 | n | n | n | n
COC(=O)Cn1cc(C(=O)OC)c2ccccc21 | n | n | n | n | n | n
CCc1noc(C)c1C(=O)Nc1nc(-c2ccc(Cl)cc2Cl)c(C)s1 | n | n | n | n | n | n
COc1ccccc1CNc1n[nH]c(NCc2ccccc2OC)n1 | n | n | n | n | n | n
Cc1ccc(S(=O)(=O)CCC(=O)NCc2ccco2)cc1 | n | n | n | n | n | n
COC(=O)c1cc2c(-c3ccccc3)c(C)c3ccccn3c-2c1C(=O)OC | n | 88 | 67 | n | 42 | n
Nc1c(C(=O)NC2CCCCC2)nsc1C(=O)OCC(=O)NC1CCCCC1 | n | n | n | n | 31 | n
CSC1=NCCN1C(=O)c1c(F)cccc1F | n | n | n | n | n | n
COc1ccc(-c2nc3cnccn3c2Nc2ccc(C)cc2)cc1 | n | 80 | 75 | n | n | n
O=C(c1ccc(F)cc1)N1CCC(N2CCOCC2)CC1 | n | n | n | n | n | n
FC(F)(F)c1cc(-c2ccco2)nc(NCCc2ccccc2)n1 | n | n | n | n | n | n
CC(=O)Nc1ccc(OCC(O)Cn2c(C)nc3ccccc32)cc1 (stereo not given) | n | n | n | n | n | n
O=C(c1ccco1)c1nnn(Cc2ccccc2)c1-c1ccccc1 | n | 54 | n | n | n | n
CCC(C)N1C(=O)c2ccccc2C1C(=O)NC1CCCCCC1 (stereo not given) | n | n | n | n | 31.1 | n
CCCn1c(=O)c2ccccc2n2c(SCc3c(C(=O)OCC)oc4ccccc34)nnc12 | n | 64 | 59 | n | 51 | n
CCOC(=O)c1c(CC(C)C)csc1NC(=O)CCl | n | 62 | n | n | n | n
CCCc1ccc(-c2cc(NC(=O)CSc3n[nH]c(N)n3)n(-c3ccccc3)n2)cc1 | n | 58 | n | n | n | n
SMILES | CYP2C19 activ | CYP2C9 inhib | CYP2C19 inhib | PostGolgi yeast | PostGolgi ctrl | CYP2C9 act
OCCN1CCN(C(=S)NCCc2ccccc2)CC1 | n | n | n | n | n | n
O=C(NC1=NCCS1)NC12CC3CC(CC(C3)C1)C2 | n | n | n | n | n | n
C/C(=N\OC(=O)c1ccc(Cl)cc1)c1sc(-c2ccccc2)nc1C | n | n | n | n | n | n
COc1ccc(C(=O)Nn2cnnc2)c(OC)c1 | n | n | n | n | n | n
Cc1noc(/C=C/N(C)C)c1S(=O)(=O)N1CCCC(C(=O)NC(C)c2ccccc2)C1 (stereo not given) | n | 67.5 | n | n | n | n
CCCCOc1ccc(C(=O)N2CCCCCC2)cc1 | n | n | n | n | n | n
Nc1ncc(Br)cc1S(=O)(=O)NCCC(=O)Nc1cccc(Cl)c1 | n | n | 66.3 | n | n | n
c1ccc(-c2csc3ncn4nnnc4c23)cc1 | n | n | n | n | n | n
